# Screen size: about 48,000 compounds; about 13,000 (27%) showed an effect of 50% or more. The list shows a part of the results.
# Tested on: Wolbachia pipientis
# Assay: Anti-Wolbachia Cell-Based Screen
# Type: functional
# Design: scale not given: in the data most compounds retested in dose-response had high values
# Details: 5 µM
row,SMILES,Percent Effect
1,CCC(CC(=O)NS(=O)(=O)C(C)C)c1ccccc1 (stereo not given),10.71%
2,CC(C)N1CCC(CC(=O)NCc2cc(O)ncn2)CC1,-21.37%
3,Cc1ccc(NC(=O)c2ccc(N3CCCCC3)nn2)c(Cl)c1,-6.125%
4,Cc1ccc(-c2nc(CN(C)C3CCS(=O)(=O)C3)cs2)o1 (stereo not given),-14.87%
5,O=C(NCC1CCC2(CC1)OCCO2)c1ccncc1F,-3.003%
6,Cc1cccc(C(=O)N2CCCN(CCCSCC#N)CC2)c1,95.07%
7,COc1ccc(CN2CC[C@H]3O[C@@H](C(=O)NCC4CC4)CC[C@H]32)cc1.O=C(O)C(F)(F)F,93.13%
8,COc1cccc(CNc2nnc(C(C)(C)C)o2)c1OC,92.71%
9,COc1cc(C(=O)O)ccc1OCC(=O)NCCc1ccccc1,92.84%
10,C[C@@H]1CN(C(=O)c2ccc[nH]2)C[C@]12CCN(CCN1CCCC1)C2=O.O=C(O)C(F)(F)F,108.3%
11,COCCN1CCC2(CCCN(C(=O)c3ccoc3C)C2)C1=O (stereo not given),-2.249%
12,CS(=O)(=O)N1CCCC12CCCN(C(=O)c1cc(F)cc(F)c1)C2 (stereo not given),3.882%
13,COc1ccc(C(=O)N(C)Cc2cc(C)on2)c(F)c1,9.615%
14,O=C(Cc1cccs1)NCC1(O)CCSCC1,3.486%
15,O=C(NCC(O)COc1cccc(F)c1)c1ccoc1 (stereo not given),11.74%
16,Cn1ccc(C(=O)Nc2nnc(-c3ccccn3)[nH]2)cc1=O,-6.589%
17,CCn1c(CC2CCN(C(=O)c3ccnn3C)CC2)n[nH]c1=O,13.3%
18,CCOc1ccc(C(=O)N2C[C@H]3CC[C@@H]2CN(C)C3)cc1OCC,-32.38%
19,COc1c(C2CCCN2C(=O)c2cccn2C)c(C)nn1C (stereo not given),-5.9%
20,CN(C)Cc1ccnc(C2CCCN2Cc2ccncc2)n1 (stereo not given),-6.271%
21,O=C(O)C(F)(F)F.O=C(c1ncccn1)N1C[C@H]2CCC[C@@]2(COCc2ccncc2)C1,6.096%
22,Cc1ccc(CS(=O)(=O)N2Cc3c(CN(C)C)nn(C)c3C2)cc1.O=C(O)C(F)(F)F,96.76%

row,SMILES,Percent Effect
1,Cc1cnn(C2CN(CC(O)c3ccc(F)cc3)C2)c1 (stereo not given),3.544%
2,CS(=O)(=O)c1ccc(NC(=O)N2CCc3sccc3C2)cn1,17.51%
3,COCCN1C[C@H]2CCN(C(=O)Nc3ccccc3C)CC[C@H]2S1(=O)=O,-14.97%
4,CCN(CC)CCSc1nnc(N2CCN(c3ccccc3)CC2)s1,-12.7%
5,Cc1ccc(N2CC3(COCCN(Cc4ccccn4)C3)OCC2=O)s1.O=C(O)C(F)(F)F.O=C(O)C(F)(F)F (stereo not given),-3.574%
6,Cc1ncccc1O[C@H]1CCN(C(=O)Cc2cccs2)CC[C@@H]1O,6.577%
7,CC1(C)CCN(S(=O)(=O)N2CCCC(c3cccc(C(=O)O)c3)C2)CC1 (stereo not given),0.9326%
8,CCc1cc(O)nc(C2CCCN2C(=O)c2cc(C)no2)n1 (stereo not given),-6.64%
9,CC(C)(C)c1cn(C2CCN(C(=O)c3cncnc3)CC2)nn1,8.941%
10,CC(=O)N1CCn2c(COCc3csc(C)n3)cnc2C1C (stereo not given),17.55%
11,Cc1ccc(C)c(CC(=O)Nc2cnccc2SCCCO)c1,3.451%
12,Cc1ccccc1C1CCCN1C(=O)CN1CC2(CCNCC2)OC1=O (stereo not given),-3.464%
13,CCCNC(=O)c1nc2c(o1)CN(C(C)=O)C2,21.64%
14,O=S1(=O)C[C@@H]2[C@H](C1)N(Cc1ccc3ccccc3c1)CCN2CC1CC1,-3.143%
15,CCC1CCCCCN1C(=O)c1ccc(N2CCC(O)CC2)cc1 (stereo not given),94.71%
16,Cc1noc(C)c1C(=O)N1CCCC1c1c(C)nn(C)c1Cl (stereo not given),2.958%
17,Cc1cc(C)nc(NC2CCN(CCOC(C)C)CC2)n1,107%
18,CSc1nccc(NCC2CNCCOC2)n1 (stereo not given),0.1221%
19,CN(CCN1CCCCCC1)C(=O)c1cc(CN2CCCC(O)C2)on1 (stereo not given),-22.76%
20,O=C(c1cc(-c2cn[nH]c2)nc2ccc(F)cc12)N1CCSCC1,9.042%
21,OC(COc1ccccc1)CN1CCc2c(ncn2C2CC2)C1 (stereo not given),-5.117%
22,CN(CC(=O)NS(=O)(=O)c1ccsc1)Cc1ccccc1,-14.35%

row,SMILES,Percent Effect
1,CN1CCN(CC2CC2)C(=O)c2cnc(N3CCOCC3)nc21,128%
2,CN(Cc1nc(-c2cccnc2)no1)C(=O)c1c2c(nn1C)CCCC2,-6.1%
3,Cc1[nH]c(=O)[nH]c(=O)c1CN1CCCC(CCc2ccc(F)c(F)c2)C1 (stereo not given),8.003%
4,Cn1cccc1CN1CCC2(CC1)CN(c1ccccc1)C(=O)CO2.O=C(O)C(F)(F)F,80.65%
5,Cn1cc(CN2CCC(CCC(=O)Nc3ccccc3Cl)CC2)cn1,1.121%
6,O=C1CC2(CCN(C(=O)C3CCCCC3)C2)Nc2ccccc2N1 (stereo not given),102.3%
7,Cc1cc(C)n(CC2CCCCN2C(=O)c2ccc3c(c2)OCO3)n1 (stereo not given),-4.429%
8,CN(Cc1cccc(-n2cccn2)c1)Cc1c[nH]cn1,125%
9,CNC(=O)c1cn2cc(-c3cccc(Cl)c3)n(CC=C(C)C)c(=O)c2n1,3.943%
10,CN(C)c1ncccc1NC(=O)COCC1CC1,7.684%
11,CCN(CC)C(=O)CN(C)Cc1nc2c(cnn2C)c(=O)[nH]1,2.851%
12,CCn1c(=O)c2cc(S(N)(=O)=O)ccc2n(CC)c1=O,133.6%
13,Cn1nnnc1SCCNC(=O)c1c[nH]nc1C1CCCCC1,-16.51%
14,Cc1cc2c(c(=O)n1CCC(=O)O)C=CC(C)(C)O2,159.6%
15,COC(C(=O)N1CCN(Cc2noc(C)n2)CC1)c1ccccc1 (stereo not given),-8.523%
16,Cc1ncc(C)c(N2CCC(CCc3ccccc3)(C(=O)O)CC2)n1,1.128%
17,Cc1ccc2cnn(CCC(=O)Nc3c(C)nn(C)c3C)c2c1,-9.349%
18,O=C(CN1CCCC(c2ccn[nH]2)C1)Nc1nncs1 (stereo not given),12%
19,Cc1ccc(C)c(NC(=O)Cc2c(C)nc3c(c2C)c(=O)[nH]n3C)c1,0.2479%
20,CN1CCN(Cc2noc(-c3cc(-c4ccc(F)cc4)n[nH]3)n2)CC1,-13.75%
21,CC(=O)Nc1cc(F)c(S(=O)(=O)N(C)CC2CCC2)c(F)c1,32.27%
22,O=C1OCCN1CCSc1nnnn1CC(F)(F)F,-1.95%

row,SMILES,Percent Effect
1,CC(=O)N1CCCn2nc(CNc3cc(C)ncn3)cc2C1,18.58%
2,O=S(=O)(NCC1CCN(c2cnccn2)CC1)c1ccc(F)c(Cl)c1,114.1%
3,CSc1nnc(C2CCN(C(=O)N3CCCC3)CC2)n1C(C)C,114%
4,CN1CCC2(Cc3ccccc3CN(C(=O)Cc3cccc(Cl)c3)C2)C1 (stereo not given),135.8%
5,O=C(O)C(F)(F)F.O=C1CCCC2(CCN(C(=O)c3ccccn3)CC2)N1,4.079%
6,O=C(CS(=O)(=O)c1ncccc1Cl)NC1CCCc2ccccc21 (stereo not given),0.01745%
7,Cc1nn(C)c(C)c1C1CCCN1C(=O)CCCNc1ncccn1 (stereo not given),79.99%
8,CC(C)n1ccnc1C1CCCN(c2ccncc2F)C1 (stereo not given),20.23%
9,NC(=O)Cn1cc(NC(=O)NCCN2CCc3ccccc3C2)cn1,93.55%
10,CC1=Nc2c(c(O)nn2C2CCOCC2)C(c2cccnc2)S1 (stereo not given),111.6%
11,CCCN(C)C(=O)c1ccc2c(c1)[nH]c(=O)n2CCOCC,-27.89%
12,Cc1cccc(C(=O)NCc2ccc(N3CCCCC3)nc2)n1,-4.595%
13,Cl.Cn1cccc1C(=O)N1CCc2c(CNS(C)(=O)=O)cncc2C1,99.59%
14,Cc1nc(C)c(-c2ccn(CC(=O)Nc3cnn(C)n3)n2)s1,-4.351%
15,CCOc1nnc(CN2CCC(c3cc4ccccc4[nH]3)CC2)s1,-12.75%
16,Cn1nc(CC(C)(C)C)cc1NC(=O)c1ccc2[nH]nnc2c1,-11.38%
17,NC(=O)c1cc(NC(=O)N2CCCCCC2)ccc1F,-15.41%
18,O=c1cc(CN(CCO)C2CC2)nc2ccccn12,-7.428%
19,CN(C)S(=O)(=O)N1C[C@@H]2CC[C@H](C1)N(Cc1ccc3c(c1)OCCO3)C2,2.095%
20,CC(C)(C)NC(=O)[C@@H]1Cc2ccccc2CN1Cc1cccs1,16.75%
21,Cc1nnc(SCC(=O)N2CCc3[nH]nc(C4CCC4)c3C2)o1,-25.51%
22,Cc1ccc(F)c(NC(=O)CCC(=O)N(C)Cc2nc(C)c[nH]2)c1,-39.22%

row,SMILES,Percent Effect
1,CNC(=O)[C@@H](c1ccccc1OC)N1CCC[C@H]1C(=O)N1CCC1.Cl,-2.79%
2,COCCN(C)[C@@H]1c2ccccc2C2(CCNCC2)[C@H]1O,2.267%
3,Cc1ccccc1Cc1nc(CSc2nnc(N)n2C)no1,3.092%
4,CC(C)[C@@H]1CN(CC(=O)NCc2ccco2)C[C@H]1NS(=O)(=O)N(C)C,-2.04%
5,CN1CCC(Cc2cccc(-c3cc(F)ccc3C(=O)O)n2)CC1,135.9%
6,COCc1nnc(C(=O)N(C)Cc2ccc(OC)cc2)o1,-21.92%
7,CCOc1cc(=O)n2c(c1C(=O)OCc1ccc(OC)cc1)CCCC2,91.51%
8,COc1coc(CN2CCCC(CCc3ccc(F)cc3)C2)cc1=O (stereo not given),20.93%
9,CC(=O)NCCC(=O)Nc1sccc1C(=O)C(C)(C)C,21.69%
10,CN(C)CCN1C[C@@H]2CN(S(=O)(=O)c3ccccc3)C[C@@H]2C1=O.O=C(O)C(F)(F)F,104.5%
11,CC(NC(N)=O)C(=O)N1CCCN(Cc2nccn2C(C)C)CC1 (stereo not given),-6.463%
12,CCc1ncncc1C(=O)Nc1ccc2ccn(CCN(C)C)c2c1,-10.28%
13,CC(=O)c1c(C)cc(C)c(CS(=O)(=O)c2nccn2C)c1C,-11.41%
14,CCS(=O)(=O)N1C[C@H]2CN(c3cnn(C)c3)C(=O)[C@H]2C1,-14.71%
15,CC(C)(C)n1ncc2c(=O)[nH]c(NC3CC=CC3)nc21,3.92%
16,Cc1nccn1[C@@H]1CC[C@@H](NC(=O)CCOc2ccccc2)[C@H]1O,125.1%
17,CCC(CO)N(Cc1ccncc1)Cc1c[nH]nc1-c1ccc(F)cc1 (stereo not given),-8.532%
18,Cc1cc(F)ccc1S(=O)(=O)N1C[C@@H](C)[C@@](C)(O)C1,6.812%
19,Cc1ccc(CC(=O)NC(C)C(=O)N2CCS(=O)(=O)CC2)cc1 (stereo not given),-13.94%
20,Cc1ncsc1CN1CCOC(C)(C(=O)N(C)C)C1 (stereo not given),112.2%
21,Cn1ccnc1CN1CCC2(CC1)CC(Nc1ccccn1)CO2 (stereo not given),-5.655%
22,CSc1ccc(OC(C)C(=O)Nc2cc[nH]n2)cc1 (stereo not given),1.482%

# Reference: ChEMBL document CHEMBL3988442, “University of Dundee, Small-Polar-MMV Screening Library” (2021)
